Results published in PMC4336329 (PLoS ONE, 2015).
Among all 310,000 compounds or so, about 14,000 (4.5%) showed an effect of 50% or more. Effects have a minus sign here. Only a selection was taken, and strong results are over-represented in it overall.
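Note: peak tail current of the secondary pulse compared with the same well before compound.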

These molecules were tested against human ether-à-go-go-related gene (hERG) potassium channel (human, UniProt Q12809) (assay: primary screen, population patch clamp on CHO cells stably expressing hERG; higher = less effect of the substance).
human ether-à-go-go-related gene (hERG) potassium channel, sequence (Q12809 whole entry, looked up): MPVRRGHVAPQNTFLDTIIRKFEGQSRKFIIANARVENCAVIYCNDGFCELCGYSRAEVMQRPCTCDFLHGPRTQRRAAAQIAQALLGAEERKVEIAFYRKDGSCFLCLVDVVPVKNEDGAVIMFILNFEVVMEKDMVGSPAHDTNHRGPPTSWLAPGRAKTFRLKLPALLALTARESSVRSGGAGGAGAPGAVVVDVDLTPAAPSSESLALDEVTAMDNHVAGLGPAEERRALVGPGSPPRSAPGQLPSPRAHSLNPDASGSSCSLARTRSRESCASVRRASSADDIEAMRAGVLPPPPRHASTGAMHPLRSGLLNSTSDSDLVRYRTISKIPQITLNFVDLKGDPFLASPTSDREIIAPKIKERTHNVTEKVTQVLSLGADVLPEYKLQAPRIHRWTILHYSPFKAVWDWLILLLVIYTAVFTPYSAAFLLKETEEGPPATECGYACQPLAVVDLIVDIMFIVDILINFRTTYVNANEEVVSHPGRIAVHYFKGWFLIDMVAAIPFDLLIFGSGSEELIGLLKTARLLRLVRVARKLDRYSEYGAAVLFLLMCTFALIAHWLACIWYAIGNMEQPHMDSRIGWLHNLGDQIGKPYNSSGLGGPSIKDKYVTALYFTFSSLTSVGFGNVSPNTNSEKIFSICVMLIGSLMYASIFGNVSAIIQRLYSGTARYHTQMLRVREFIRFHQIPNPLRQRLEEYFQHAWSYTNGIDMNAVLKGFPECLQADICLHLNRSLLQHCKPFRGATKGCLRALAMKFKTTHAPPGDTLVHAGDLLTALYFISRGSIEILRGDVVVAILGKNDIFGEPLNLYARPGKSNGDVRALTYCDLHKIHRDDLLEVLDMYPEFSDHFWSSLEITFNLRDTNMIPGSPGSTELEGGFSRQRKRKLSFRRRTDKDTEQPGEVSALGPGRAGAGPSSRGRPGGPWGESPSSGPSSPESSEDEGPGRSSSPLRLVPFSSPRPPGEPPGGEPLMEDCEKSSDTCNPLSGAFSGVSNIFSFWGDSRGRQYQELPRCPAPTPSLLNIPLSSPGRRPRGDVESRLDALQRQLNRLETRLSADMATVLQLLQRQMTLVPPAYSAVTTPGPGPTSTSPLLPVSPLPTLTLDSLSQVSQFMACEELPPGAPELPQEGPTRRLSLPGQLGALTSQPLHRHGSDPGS
In the case of Nc1c(C(=O)CSc2nc(-c3ccccc3)cs2)c(=O)[nH]c(=O)n1C1CC1, the “hERG current change (%, negative = inhibition) at 10uM” value is reported as -7.63%.
With COc1ccc(C(c2nnnn2Cc2ccc(F)cc2)N2CCN(c3ccc(OC)cc3)CC2)cc1 (centres unmarked) the “hERG current change (%, negative = inhibition) at 10uM” value was -7.57%.
COc1ccc(-c2coc3cc(O)ccc3c2=O)cc1 was tested, and the “hERG current change (%, negative = inhibition) at 10uM” value was -5.05%.
With CC(C)C(=O)c1cn(CC(=O)O)c2ccccc12 the “hERG current change (%, negative = inhibition) at 10uM” value was 8.27%.
For O=C(NC(=S)Nc1cccc(Cl)c1N1CCCCC1)c1cccs1, the “hERG current change (%, negative = inhibition) at 10uM” value was 22.7%.
O=C(NC1CCCC1)C(c1ccncc1)N(C(=O)c1csnn1)c1ccccc1 (centres unmarked) was tested, and the “hERG current change (%, negative = inhibition) at 10uM” value was 15.1%.
Cc1nc2c(C#N)cnn2c2c1CCN2CC1CCCO1 (centres unmarked) was tested, and the “hERG current change (%, negative = inhibition) at 10uM” value was -51.7%.
CC1CCN(CC(O)COc2ccc(C(=O)c3ccccc3)cc2)CC1 (centres unmarked) was tested, and the “hERG current change (%, negative = inhibition) at 10uM” value was -67.4%.
In the case of Cc1nc(=S)c2c([nH]1)-c1ccccc1CC21CCCCC1, the “hERG current change (%, negative = inhibition) at 10uM” value is reported as 10.8%.
CCc1cccc2c(C(=O)COC(=O)C3=NNC(=O)CC3)c[nH]c12 was tested, and the “hERG current change (%, negative = inhibition) at 10uM” value was -51.6%.
For O=C(CN1C(=O)NC2(CCc3ccccc32)C1=O)c1ccccc1 (centres unmarked), the “hERG current change (%, negative = inhibition) at 10uM” value was 15.1%.
In the case of Cc1nc(N2CCN(C(=O)c3ccc(Cl)cc3)CC2)c(C#N)c2c1COC(C)(C)C2, the “hERG current change (%, negative = inhibition) at 10uM” value is reported as -60.8%.
With COc1ccc(Cl)cc1NC(=O)c1noc(C)c1[N+](=O)[O-] the “hERG current change (%, negative = inhibition) at 10uM” value was -29.5%.
In the case of O=C(O)C(=O)O.c1ccc2c(OCCCN3CCCCCC3)cccc2c1, the “hERG current change (%, negative = inhibition) at 10uM” value is reported as -65.8%.
In the case of O=C(CN1CCCCCC1)N/N=C/c1cccc(Cl)c1, the “hERG current change (%, negative = inhibition) at 10uM” value is reported as -37.5%.
COc1ccc(CN2CCC(n3nccc3NC(=O)c3ccc4c(c3)OCO4)CC2)cc1C was tested, and the “hERG current change (%, negative = inhibition) at 10uM” value was -80.6%.
CCCCOc1ccc(C(=O)NCC(=O)NC2CCN(Cc3ccccc3)CC2)cc1 was tested, and the “hERG current change (%, negative = inhibition) at 10uM” value was -25.6%.
For O=C(/C=C/c1ccc([N+](=O)[O-])cc1)N1CCN(c2ccccc2F)CC1, the “hERG current change (%, negative = inhibition) at 10uM” value was -34.2%.
For CC(=Nc1ccccc1N)c1c(O)n(C)c(=O)n(C)c1=O, the “hERG current change (%, negative = inhibition) at 10uM” value was 21%.
For Cl.O=C(CN1CCN(C(=O)c2cccs2)CC1)NC1CCCCC1, the “hERG current change (%, negative = inhibition) at 10uM” value was -1.7%.
For CN(C)C1(CNC(=O)Nc2ccccc2)CCCCC1, the “hERG current change (%, negative = inhibition) at 10uM” value was -3.27%.
In the case of O=C(N/N=C(\c1ccccc1)c1cccnc1)c1cccc(F)c1, the “hERG current change (%, negative = inhibition) at 10uM” value is reported as -61.5%.
For Cc1cccc(-n2cc(CN(C)Cc3nccn3C)c(-c3cccc(F)c3)n2)c1, the “hERG current change (%, negative = inhibition) at 10uM” value was -6.01%.
O=C(CN(Cc1ccc(Br)cc1)S(=O)(=O)c1ccccc1)NCc1ccncc1 was tested, and the “hERG current change (%, negative = inhibition) at 10uM” value was -68.8%.
Cc1cc(NCc2ccccn2)nc2ccccc12 was tested, and the “hERG current change (%, negative = inhibition) at 10uM” value was -15.4%.
In the case of O=C(Nc1ccccc1N1CCCC1)C1CC(=O)N(Cc2ccccc2)C1 (centres unmarked), the “hERG current change (%, negative = inhibition) at 10uM” value is reported as -44.4%.
N=C1/C(=C\c2coc3ccccc3c2=O)C(=O)N=C2SC=CN12 was tested, and the “hERG current change (%, negative = inhibition) at 10uM” value was 15.3%.
For Clc1cc(Cl)cc(Nc2ncn[nH]2)c1, the “hERG current change (%, negative = inhibition) at 10uM” value was -8.8%.
For CN(C)S(=O)(=O)N(CC(=O)Nc1ccc2ccccc2c1)c1ccccc1, the “hERG current change (%, negative = inhibition) at 10uM” value was 8.45%.
